Assay outcomes (PubChem BioAssay)
The list is not random: actives were taken first. Their share in the collection is about 1.1%.
GalR3 antagonist = GalR3 antagonists in HEK293 cells, primary screen, cell-based, fluorescence readout | Galanin receptor type 3 (Homo sapiens), O60755 | HEK293 GalR3-CNG cAMP membrane potential fluorescence; galR3 body fused to GalR1 C-terminus | inhibition, % at 3 µM | 360,000 tested, 0.44% active | AID 651719, 2012;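 active means inhibition above the screen-wide average plus 3 SD, cut at about 13% in these data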;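 further: forskolin and galanin both at EC90 stimulate the cells; cAMP rise reported by CNG channel membrane potential dye signal; 0% = forskolin plus galanin with DMSO and 100% = forskolin alone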
Target sequence (O60755 1-299 limits assumed): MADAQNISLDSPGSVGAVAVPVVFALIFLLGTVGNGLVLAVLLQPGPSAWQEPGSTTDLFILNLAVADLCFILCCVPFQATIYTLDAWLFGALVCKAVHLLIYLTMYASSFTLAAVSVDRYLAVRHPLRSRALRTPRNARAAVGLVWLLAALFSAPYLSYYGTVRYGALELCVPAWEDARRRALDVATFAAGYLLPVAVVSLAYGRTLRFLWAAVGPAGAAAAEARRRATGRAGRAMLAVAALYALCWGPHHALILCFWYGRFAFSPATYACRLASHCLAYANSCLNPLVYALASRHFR
LRH-1 inv ag = LRH-1 (NR5A2) inverse agonists, primary screen, cell-based, luminescence, HEK293T, StAR-luciferase reporter; inhibition, % at 3.6 µM; Nuclear receptor subfamily 5 group A member 2 (Homo sapiens), O00482; 360,000 tested, 0.13% active; LRH-1 transfected, 24 h;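 active means inhibition above the mean inhibition of all tested compounds plus 3 SD, cut at about 73% in these data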;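 further: 0% = DMSO wells and 100% = reporter-only cells lacking LRH-1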
SRC2 inh = inhibition of GAL4-SRC2 driven luciferase reporter, primary screen, SRC2 inhibitor project, cell-based, luminescence; Nuclear receptor coactivator 2 (Homo sapiens), Q15596; HEK293 GAL4-SRC2 luciferase reporter; inhibition, % at 9 µM; 370,000 tested, 0.17% active;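 active means inhibition above the mean inhibition of all tested compounds plus 3 SD, set per campaign, cut at about 52% in these data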;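 further: 0% = DMSO treated cells and 100% = cells given Gossypol at 36 µM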
SRC1 inh = SRC1 coactivator transcriptional activity inhibitors, primary screen, cell-based, luminescence; HEK293 GAL4-SRC1 luciferase reporter; inhibition, % at 3.6 µM; AID 588354, 2011; 360,000 tested, 0.12% active; Nuclear receptor coactivator 1 (Homo sapiens), Q15788;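 active means inhibition above the campaign mean plus 3 SD, with each screening campaign given its own cutoff, cut at about 60% in these data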;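 further: 0% = DMSO treated cells and 100% = gossypol at 36 µM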
SRC3 inh = SRC3 coactivator transcriptional activity inhibitors, primary screen, cell-based, luminescence. inhibition, % at 3.6 µM. 360,000 tested, 0.17% active. Nuclear receptor coactivator 3 (Homo sapiens), Q9Y6Q9. HEK293 GAL4-SRC3 luciferase reporter. AID 588352, 2011;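 active means inhibition above a per-campaign cutoff, the mean of all compounds plus 3 SD, cut at about 60% in these data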;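 further: 0% = DMSO-treated cells and 100% = gossypol-treated cells at 36 µM; higher means less SRC3-driven luciferase light from the GAL4 reporter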
NR2F2 inh = NR2F2 transcriptional activity inhibitors, primary screen, cell-based, luciferase reporter, HEK293T, luminescence. COUP transcription factor 2 (Homo sapiens), P24468. HEK293T NGFI-A luciferase reporter. inhibition, % at 8.6 µM. 370,000 tested, 0.7% active. AID 686940, 2013;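 active means inhibition above a per-plate cutoff, mean inhibition of test wells between control levels plus 3 SD, cut at about 38% in these data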;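 further: cells cotransfected with COUP-TFII expression vector driving the NGFI-A reporter; 0% = median of COUP-TF2 test wells and 100% = reporter-only cells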
GalR3 conf = GalR3 antagonist hit confirmation, cell-based, fluorescence, triplicate; shares compounds with GalR3 antagonist; HEK293 GalR3 CNG cAMP biosensor, membrane potential fluorescence; galR3 fused to GalR1 carboxy tail; challenged with forskolin and galanin at EC90; inhibition, % at 3 µM; 1,600 tested, 59% active; AID 652245, 2013;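 active means inhibition above the primary screen's cutoff, the mean inhibition of all screened compounds plus 3 SD, cut at about 13% in these data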;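 further: 0% = forskolin plus galanin and 100% = forskolin alone with DMSO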
HEK-CNG parental = nonspecific cAMP agonists in parental HEK-CNG cells, counter-screen for GalR3 antagonist project, cell-based, fluorescence, high throughput; shares compounds with GalR3 antagonist; HEK293-CNG parental cells, cAMP membrane potential fluorescence; normalised: DMSO wells 0%, forskolin wells 100%; activation, % at 3 µM; 1,600 tested, 10% active; in the data active means activation above about 1.3%
Active calls of the source: *; · = no result shown.

SMILES	GalR3 antagonist	LRH-1 inv ag	SRC2 inh	SRC1 inh	SRC3 inh	NR2F2 inh	GalR3 conf	HEK-CNG parental
Brc1ccc2[nH]c3c(NCc4ccccn4)ncnc3c2c1	-6.1	-9.0	-0.3	2.0	2.4	-8.2	·	·
Cc1ccc(-c2noc(Cn3nc(C(=O)O)c4ccccc4c3=O)n2)cc1	-7.9	0.7	7.1	-5.7	7.5	7.7	·	·
CSc1nsc2nc(=O)c(/C=C3\C(C)=Nc4ccccc43)c(N)n12	12.7*	-7.6	-44.4	-9.4	16.5	-21.1	2.6	-0.1
COC(=O)c1ccc(C2=NOC(C)(c3sc(-c4ccccc4)nc3C)C2)cc1 (configuration not stated)	·	-2.8	5.3	5.9	-36.7	-76.6	31.7*	1.5*
COc1ccccc1-c1cc(NC=O)c2ncc(-c3ccc(S(C)(=O)=O)cc3)n2c1	13.7*	43.7	-57.4	2.9	-16.6	-63.5	30.5*	0.7
O=C(CSc1nc2c(c(=O)[nH]1)CCCC2)N1CCOCC1	·	·	-51.7	·	·	-3.7	·	·
CCn1c(=O)[nH]c(=O)c2c(N)c(C(=O)c3ccccc3OC)sc21	14.7*	18.1	-5.4	9.5	19.3	-8.6	-0.5	0.8
Nc1ncnc2c1nc(-c1ccccc1)n2C1OC(CO)C(O)C1O (configuration not stated)	-6.7	17.9	-9.4	-5.6	19.7	10.2	·	·
COc1cc(C=Nn2c(-c3ccc(F)cc3)n[nH]c2=S)ccc1OCc1ccccc1	·	·	19.6	·	·	14.0	·	·
Oc1ccc2[nH]cc(CCc3ccccc3)c2c1-c1ccccc1	·	·	11.7	·	·	10.2	·	·
Cc1c(C(=O)NN)sc(-c2ccccc2)c1C#N	15.9*	1.5	11.5	0.5	6.3	9.0	1.0	0.3
COc1ccc(-c2cnc3c(NC=O)cc(-c4cccc(NS(C)(=O)=O)c4)cn23)cc1OC	58.8*	26.4	13.9	-14.1	-19.5	-98.9	42.7*	0.5
c1ccc(-c2c[n+]3c(n2-c2ccccc2)CCC3)cc1	-3.5	10.0	12.6	-21.8	12.4	8.7	·	·
CN[C@H]1C[C@H]2c3cc(-c4ccc5c(c4)OCO5)ccc3CCN2C[C@H]1[C@H](C)O	·	·	-4.1	·	·	-10.2	·	·
O=C(NC1CCCCN(Cc2ccc(OC(F)(F)F)cc2)C1=O)c1ccc(F)c(F)c1 (configuration not stated)	·	·	3.9	·	·	8.5	·	·
O=C(NN=C(c1ccccc1)c1ccccn1)c1ccccc1	12.7*	15.5	31.7	40.5	45.3	-13.0	39.4*	0.5
COc1ccc(C2c3cc(OC)c(OC)cc3CC3C(=O)OCC32)cc1OC (configuration not stated)	62.0*	-5.1	-3.0	-18.6	18.5	-4.6	65.1*	0.0
COc1ccc(OC)c2[nH]c(=O)c(CCNC(=O)COc3ccccc3)cc12	22.0*	2.4	-25.4	-7.7	-1.3	11.8	19.9*	0.3
CCOc1ccc(S(=O)(=O)Nc2nc3ccccc3nc2N2CCN(C)CC2)cc1	20.3*	43.0	11.4	-3.4	1.1	-12.4	17.1*	0.4
COc1cccc(-c2cnc3c(NC=O)cc(-c4ccc(OC)cc4OC)cn23)c1	4.3	27.9	17.9	-29.0	14.7	-80.3	·	·
